Compound activity from PubChem.
This is a sample that favours compounds with a hit; in the whole collection about 2.4% have one here.
Pol beta inh = blocks human DNA polymerase beta activity; Pol beta primer extension/strand displacement, fluorescence kinetic; Potency, µM (titrated, usually from 114 µM), inactives show top-dose activity change, negative = inhibition, actives largely listed as inhibitors; 1.3% of 340,000 active; P06746; further: on the % scale 0 is the no-effect control and ±100 the full control effect
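Reaction started by 50 nM substrate onto compound-treated Pol beta (10 nM, 15 min preincubation, room temperature); plates read at 0 min and 10 min. Normalized concentration-effect data fitted by four-parameter Hill equation.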
Pol eta inh = DNA polymerase eta (human) inhibition | recombinant Pol eta, fluorescent DNA replication assay | Potency, µM (titrated, usually from 114 µM), without a hit: top-dose activity change, negative = inhibition, hits mostly inhibitors | 1.2% of 390,000 active; further: on the % scale 0 is the no-effect control and ±100 the full control effect
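Pol eta at 10 nM preincubated with compounds 15 min at room temperature; reaction started with fluorescent substrate (50 nM final) and read kinetically at 0 and 10 min.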
POLK inh = DNA polymerase kappa (human) inhibition | Q9UBT6 | purified Pol kappa, fluorescent DNA synthesis assay, 10 min | Potency, µM (doses to about 107 µM), inactives show top-dose activity, negative = inhibition, actives largely listed as inhibitors | 0.53% of 400,000 active | AID 588579; further: on the % scale 0 is the no-effect control and ±100 the full control effect
Target sequence (Q9UBT6 whole entry, looked up): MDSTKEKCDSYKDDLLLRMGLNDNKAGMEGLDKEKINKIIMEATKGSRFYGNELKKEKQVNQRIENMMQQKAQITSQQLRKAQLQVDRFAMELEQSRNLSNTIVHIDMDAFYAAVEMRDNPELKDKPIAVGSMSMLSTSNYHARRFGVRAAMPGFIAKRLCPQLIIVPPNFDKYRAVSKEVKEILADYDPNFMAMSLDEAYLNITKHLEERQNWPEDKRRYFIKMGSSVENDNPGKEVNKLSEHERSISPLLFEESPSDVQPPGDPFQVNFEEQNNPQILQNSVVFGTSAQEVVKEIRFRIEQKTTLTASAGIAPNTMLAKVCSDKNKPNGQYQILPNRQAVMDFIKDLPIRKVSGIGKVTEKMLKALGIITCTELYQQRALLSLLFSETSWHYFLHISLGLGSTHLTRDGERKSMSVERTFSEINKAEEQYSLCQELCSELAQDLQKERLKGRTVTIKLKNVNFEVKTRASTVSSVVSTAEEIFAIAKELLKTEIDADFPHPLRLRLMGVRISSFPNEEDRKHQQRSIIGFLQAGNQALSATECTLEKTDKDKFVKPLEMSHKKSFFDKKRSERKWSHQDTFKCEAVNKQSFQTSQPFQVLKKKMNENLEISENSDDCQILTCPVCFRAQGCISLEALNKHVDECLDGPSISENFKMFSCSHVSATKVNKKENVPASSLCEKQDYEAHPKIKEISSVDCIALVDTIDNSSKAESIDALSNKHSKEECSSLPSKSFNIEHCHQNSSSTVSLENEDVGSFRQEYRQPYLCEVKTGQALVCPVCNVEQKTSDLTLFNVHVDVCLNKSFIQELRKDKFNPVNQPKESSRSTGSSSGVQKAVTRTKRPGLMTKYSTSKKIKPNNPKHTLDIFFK
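Inhibition of 10 nM Pol kappa is measured by a fluorescent read-out at 0 and 10 min following addition of 50 nM substrate (final), with a 15-min room-temperature compound preincubation.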
L3MBTL1 inh = inhibitors of human L3MBTL1; AID 485360; 0.66% of 230,000 active; AlphaScreen L3MBTL1–H3K9me1 peptide binding; Potency, µM (titrated, usually from 57.1 µM), without a hit: at the top dose activity, negative = inhibition, hits mostly inhibitors; further: on the % scale 0 is the no-effect control and ±100 the full control effect; nearly all actives have a fitted effect of over 60% in size
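L3MBTL1 50 nM + b-AHA-H3(1-15)K9me1 75 nM, 30 min RT; compound added, 30 min RT; streptavidin donor/Ni-chelate acceptor beads 10 ug/mL each final, 30 min RT dark; AlphaScreen read.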
Pol iota inh = DNA polymerase iota (human) inhibition. 1% of 390,000 active. Pol iota fluorescent replication assay, 10 min. Potency, µM (titrated, usually from 115 µM), inactives show at the highest dose activity, negative = inhibition, usual class: inhibitors
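Fluorescent replication assay read twice, at 0 min and 10 min after adding 50 nM (final) substrate. Enzyme (10 nM) and compounds were first incubated 15 min at room temperature; enzyme-free buffer wells were negative controls.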
* = called active by the depositor; [ ] = dose if it differs, or a comment. The call rests on the fitted dose curve; in most records, active means well fitted curve in the direction sought with a large enough effect; inconclusive means small, poorly fitted or top-dose-only effect, or another doubt; inactive means no such curve, though single readings can be large; an effect the other way counts as inactive or inconclusive. Potency means the concentration at half of the fitted maximal effect.

Screening N#Cc1c(SCC(=O)Nc2ccc(Cl)cc2Cl)sc2c(O)cc(=O)[nH]c12 returned Pol beta inh 10%, Pol eta inh 25µM*, POLK inh -41% and Pol iota inh 32µM*.
For CC1C/C(=C\c2cccnc2)C(=O)/C(=C/c2cccnc2)C1 (configuration not stated) the results were Pol beta inh -2%, Pol eta inh 20µM*, POLK inh -6%, L3MBTL1 inh 2% and Pol iota inh 16µM*.
Screening C/C(=N\NC(=O)c1ccc(N2CCCC2=O)cc1)c1ccc(O)cc1O returned Pol beta inh -2%, Pol eta inh -4%, POLK inh -21% and Pol iota inh 45µM*.
Screening COc1ccccc1C(=O)Nc1ncc2c(n1)CC(c1ccco1)CC2=O (configuration not stated) returned Pol beta inh 40µM*, Pol eta inh -16%, POLK inh -34%, L3MBTL1 inh inconclusive and Pol iota inh 56µM*.
`CC(=O)C(C(C)=O)C1(O)C(=O)c2ccccc2C1=O` gave Pol beta inh inconclusive, Pol eta inh 89µM*, POLK inh -2%, L3MBTL1 inh inconclusive and Pol iota inh 3.2µM*.
Screening CCCCNC(=O)CSc1nc2ccccc2c(=O)n1CCNC(C)=O returned Pol beta inh 1%, Pol eta inh -13%, POLK inh -8%, L3MBTL1 inh 1% and Pol iota inh -41%.
For CCCn1nc([N+](=O)[O-])c(C(C#N)c2nc3ccccc3o2)c(Cl)c1=O (configuration not stated) the results were Pol beta inh -29%, Pol eta inh 22µM*, POLK inh -3%, L3MBTL1 inh inconclusive and Pol iota inh inconclusive.
CCOC(=O)C1=C(C)NC(=O)NC1c1ccc(-c2ccc(Cl)cc2)o1 (configuration not stated) was read as Pol beta inh -13%, Pol eta inh -5%, POLK inh -6%, L3MBTL1 inh -5% and Pol iota inh 42%.
For CC(=C/c1ccccc1)/C=N/NC(=O)c1ccccn1 the results were Pol beta inh 63µM*, Pol eta inh -9%, POLK inh 5%, L3MBTL1 inh -1% and Pol iota inh 24%.
`C/C(N)=C(/C#N)C(=O)CSc1nc2ccccc2c(=O)n1Cc1ccc(C)cc1` gave Pol beta inh 5%, Pol eta inh -11%, POLK inh -25% and Pol iota inh inconclusive.
For CCCN1C(=O)C(NC(=O)c2ccccc2OC)(C(F)(F)F)C(C(=O)OC)=C1C (configuration not stated) the results were Pol beta inh -6%, Pol eta inh -16%, POLK inh 10% and Pol iota inh 35%.
For O=C(N/N=C/c1ccncc1)c1ccc(NC(=O)c2ccc(Cl)cc2)cc1 the results were Pol beta inh -34%, Pol eta inh -20%, POLK inh -3%, L3MBTL1 inh 0% and Pol iota inh -28%.
For CC(C)(C)OC(=O)NC(Cc1ccccc1)C(=O)NC1COC2CC(n3cc(F)c(=O)[nH]c3=O)OC12 (configuration not stated) the results were POLK inh -10% and Pol iota inh 16%.
O=S(=O)(Nc1cccc2cccnc12)c1cccs1 was read as POLK inh -11% and Pol iota inh 29%.
For O=C(Nc1nc(-c2ccccn2)cs1)c1ccc([N+](=O)[O-])o1 the results were Pol beta inh inconclusive, Pol eta inh 35µM*, POLK inh -19%, L3MBTL1 inh 13µM* and Pol iota inh 22µM*.
`NC(=O)CSC1=N/C(=C\c2ccco2)C(=O)N1c1ccc(OC(F)F)cc1` gave Pol beta inh -23%, Pol eta inh 32%, POLK inh inconclusive, L3MBTL1 inh -25% and Pol iota inh 35µM*.
Cn1cnnc1SCC(=O)N1N=C2/C(=C/c3ccco3)CCCC2C1c1ccco1 (configuration not stated) was read as Pol beta inh 1%, Pol eta inh -9%, POLK inh 5%, L3MBTL1 inh -18% and Pol iota inh inconclusive.
`Nc1ccc2c(c1)C/C(=C/c1ccco1)C2=O` gave Pol beta inh 5.6µM*, Pol eta inh inconclusive, POLK inh -20%, L3MBTL1 inh 28µM* and Pol iota inh inconclusive.
Screening O=C(Nc1cc(C(F)(F)F)ccc1Cl)C1CCN(c2nnc(-n3cccc3)s2)CC1 returned Pol beta inh 4µM*, Pol eta inh inconclusive, POLK inh -33%, L3MBTL1 inh 2% and Pol iota inh inconclusive.
CN(C)c1ccc(N=Nc2ccccc2C(=O)OCC(=O)N2CCCC2)cc1 was read as Pol beta inh inconclusive, Pol eta inh -11%, POLK inh -10%, L3MBTL1 inh -17% and Pol iota inh 0%.
Cc1ccc(CN(Cc2cccn2-c2nnc(N3CCCC3=O)s2)C(=O)Nc2ccc(F)cc2)cc1 was read as Pol beta inh 8%, Pol eta inh -14%, POLK inh 0% and Pol iota inh 5%.
CCOc1ccc(-n2c(SCC(=O)Nc3ccc(F)cc3)nc3c([nH]c4ccccc43)c2=O)cc1 was read as Pol beta inh 0%, Pol eta inh 5%, POLK inh -4%[60.1 µM] and Pol iota inh -4%.
`COc1ccc(Cl)cc1NC(=O)c1ccc2c(SCC(=O)O)c3c(nc2c1)CCCC3` gave Pol beta inh -19%, Pol eta inh -19%, POLK inh -4% and Pol iota inh inconclusive.
For CCOc1ccc(/C=C\c2nc(O)c([N+](=O)[O-])c(=O)[nH]2)cc1OCC the results were Pol beta inh 0%, Pol eta inh -11%, POLK inh -1% and Pol iota inh -19%.
Screening COC(=O)C1=C(C)NC(C)=C(C(=O)OCCN2CCN(C(c3ccccc3)c3ccccc3)CC2)C1c1cccc([N+](=O)[O-])c1 (configuration not stated) returned POLK inh -8%[19.4 µM].
For O=C(OCc1ccccc1)N(CCF)c1cn(Cc2ccccc2)c(=O)n(Cc2ccccc2)c1=O the results were Pol eta inh -8%, POLK inh -6% and Pol iota inh 28%.
O=C1CSC(=S)N1c1ccccc1 was read as Pol eta inh -18%, POLK inh -15% and Pol iota inh 10%.
Screening CCOc1ccc(C=NNc2ccc(S(=O)(=O)Nc3ccccc3C(=O)O)cc2[N+](=O)[O-])cc1 returned Pol eta inh -12%, POLK inh -14%, L3MBTL1 inh 16µM* and Pol iota inh inconclusive.
Screening C=CCOc1c(Cl)cc(CNc2ccc(N(C)C)cc2)cc1OC returned Pol beta inh -24%, Pol eta inh -6%, POLK inh -20%, L3MBTL1 inh 13µM* and Pol iota inh 8.9µM*.
COc1ccc(-n2c(C)cc(/C=N/Nc3nnc(C)n3N)c2C)cc1 was read as Pol beta inh -28%, Pol eta inh -9%, POLK inh -16%, L3MBTL1 inh -16% and Pol iota inh 22µM*.
`N#Cc1ccc(NCCNCC(=O)N2N=CCC2C#N)nc1` (configuration not stated) gave POLK inh 2%[60.1 µM].
For COc1cc(OC)cc(C(=O)Nc2nc(-c3nnn(-c4ccc(F)c(Cl)c4)c3C)ns2)c1 the results were Pol beta inh 3.2µM*, Pol eta inh -13%, POLK inh 10% and Pol iota inh inconclusive.
